# Measurements published in ChEMBL document CHEMBL3433997, “St. Jude Leishmania screening dataset” (2016).
# Key:
# Assay type in all cases: functional
# [1] = molecular target: Solute carrier family 2, facilitated glucose transporter member 1 (Homo sapiens) (UniProt P11166); test: ST_JUDE_LEISH: Cytotoxicity at 2uM final concentration against transgenic Leishmania Mexicana promastigotes LmGLUT1 that are glucose transport deficient and complemented with the human glucose transporter GLUT1. Activity is measured by DNA content using SYBR green in vitro
# [2] = molecular target: Hexose transporter 1 (Plasmodium falciparum) (UniProt O97467); test: ST_JUDE_LEISH: Cytotoxicity at 2uM final concentration against transgenic Leishmania Mexicana promastigotes LmPfHT that are glucose transport deficient and complemented with the Plasmodium falciparum hexose transporter. Activity is measured by DNA content using SYBR green in vitro
# [3] = molecular target: Glucose transporter (Leishmania mexicana) (UniProt O61059); test: ST_JUDE_LEISH: Cytotoxicity at 2uM final concentration against transgenic Leishmania Mexicana promastigotes LmGT2 that are glucose transport deficient and complemented with the L. Mexicana glucose transporter 2. Activity is measured by DNA content using SYBR green in vitro
# Solute carrier family 2, facilitated glucose transporter member 1 (Homo sapiens), sequence (P11166 whole entry): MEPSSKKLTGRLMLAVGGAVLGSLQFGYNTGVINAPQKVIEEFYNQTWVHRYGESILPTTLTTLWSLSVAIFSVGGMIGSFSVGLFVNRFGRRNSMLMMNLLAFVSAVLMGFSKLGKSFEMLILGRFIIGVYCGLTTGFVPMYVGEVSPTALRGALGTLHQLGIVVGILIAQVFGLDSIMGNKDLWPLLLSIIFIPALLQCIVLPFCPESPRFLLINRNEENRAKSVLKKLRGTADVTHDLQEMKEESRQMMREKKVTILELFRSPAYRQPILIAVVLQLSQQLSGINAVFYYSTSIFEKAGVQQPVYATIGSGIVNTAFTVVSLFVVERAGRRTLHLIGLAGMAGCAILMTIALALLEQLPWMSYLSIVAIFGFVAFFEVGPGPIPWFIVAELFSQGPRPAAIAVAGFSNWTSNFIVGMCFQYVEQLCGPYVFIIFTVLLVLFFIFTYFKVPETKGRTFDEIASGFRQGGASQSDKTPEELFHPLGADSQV
Structure (SMILES),inhibition [1] [%],inhibition [2] [%],inhibition [3] [%]
COc1ccc2ncc(F)c(CCN3CC[C@H](NCc4cc5c(s4)CCCN5)[C@H](O)C3)c2n1,9.63,15.1,2.43
Cc1ccc(-c2nnc(Nc3ccc(C(=O)N4CCCCC4)cc3)c3ccccc23)cc1S(=O)(=O)NCC1CCCO1 (stereo not drawn),4.15,21.1,3.22
O=C(Nc1cccc(-c2ccc(-c3nc4cc(C(F)(F)F)ccc4[nH]3)cc2)c1)Nc1ccc(F)c(F)c1F,-0.86,0.2,0.37
COc1ccc(C2CC(=O)C3=C(C2)NC(C)=C(C(=O)OC2CCCC2)C3c2cccc(O)c2)cc1OC (stereo not drawn),4.21,1.05,0.17
Cc1ccc(S(=O)(=O)N2CCN(C(=O)c3cc(-c4ccccc4)n[nH]3)CC2)cc1,4.96,2.9,2.37
CCOc1ccc(NC(C)=O)c(O)c1,5.79,5.38,3.62
CCCc1cc(C(=O)N[C@@H](Cc2ccccc2)[C@H](O)CNC2CCOCC2)c(F)c(N2CCCCS2(=O)=O)c1,4.76,5.47,6.25
CCCc1cc(Cc2cnc(N)nc2N)cc(CCC)c1OC,4.11,1.27,-2.49
Cc1c(S(=O)(=O)Nc2cccc(CCN3CCCCC3CCN3CCCC3)c2)sc2ccc(Cl)cc12 (stereo not drawn),-1.39,2.14,-0.62
Cc1noc(C)c1-c1ccc2c(Nc3ccc(C(F)(F)F)cc3)c(C(N)=O)cnc2c1,3.49,3.21,-3.02
CC(C)(C)N1CCC(N(Cc2ccc(-c3ccc(C(F)(F)F)cc3)cc2)C(=O)Cn2c(CCc3cccc(F)c3F)nc(=O)c3cccnc32)CC1,2.09,0.99,0.47
COc1cc(CN2CCC(N3CCc4cc(NC(=O)c5cc(C)on5)ccc43)C2)ccc1F (stereo not drawn),2.18,2.25,3.34
Cc1nc2nc(N)nc(N)c2c(C)c1Cc1cccs1,1.85,1.16,2.44
O=C(Nc1cc(Cl)cc(Cl)c1)Nc1ccccc1C(=O)NC1CCCCC1,-0.12,-1.94,0.23
CN1CCCC(CN2CCN(Cc3cccc(-c4ccc(-c5nc6ccccc6[nH]5)s4)c3)CC2)C1 (stereo not drawn),7.08,6.85,3.05
Cn1cncc1CCN(Cc1ccc(-c2ccc(C(F)(F)F)cc2)cc1)C(=O)Cn1c(CCc2cccc(F)c2F)cc(=O)c2cccnc21,1.83,2.38,-0.14
CCC(ON1C(N)=NC(N)=NC1(C)C)c1ccc(Cl)cc1 (stereo not drawn),6.11,8.81,10.4
CN(C)CCNc1ncnc2c1[nH]c1ccc(Cl)cc12,3.7,3.91,2.92
Cc1cc(-c2ccc(CNCc3ccsc3)cc2)ccc1S(=O)(=O)NCCN1CCCC1,61.3,21.9,-0.36
Cc1cc(N[C@@H](CC(C)C)C(=O)NC2CCCC2)nc(NCCc2ccc(F)cc2)n1,3.05,1.34,0.03
O=C(Nc1ccsc1)Nc1cccc(-c2cccc(-c3nc4ccccc4[nH]3)c2)c1,9.79,10.8,4.27
CS(=O)(=O)N1CC2(CCN(CCC(NC(=O)NCc3ccccc3Cl)c3ccc(Cl)c(Cl)c3)CC2)c2ccccc21 (stereo not drawn),1.26,1.46,1.78
Cc1cc(=NN=CC=Cc2ccccc2)c2ccc(F)cc2[nH]1,-1.45,2.91,-0.62
COc1cc2nc(Cl)nc(Nc3ccncc3)c2cc1OC,0.52,-0.73,-1.27

Structure (SMILES),inhibition [1] [%],inhibition [2] [%],inhibition [3] [%]
O=C(NC1CCN(CC2(c3ccccc3)CCCC2)CC1)c1n[nH]cc1Cl,0.19,0.32,-0.85
NCc1ccc(CNCc2cccc(-c3cccc(-c4nc5cc(F)ccc5[nH]4)c3)c2)cc1,9.71,9.36,8.54
COc1ccc2ncc(OC)c(CCN3CC[C@@H](NCc4ccc5c(n4)NC(=O)CS5)[C@H](O)C3)c2n1,1.21,1.17,-0.86
Cc1cc(NC(=O)Nc2cccc(Cl)c2Cl)c2ccccc2n1,6.15,6.44,2.66
Cc1cc(-c2ccc(CNC3Cc4ccccc4C3)cc2)ccc1S(=O)(=O)NCCN1CCCC1,30.9,30.9,3.47
CN(CC(=O)Nc1ccc(F)c(F)c1F)c1ncnc2sc(-c3ccccc3)cc12,3.92,4.09,2.74
CC1=C(C(=O)OCCOCc2ccccc2)C(c2ccccc2C(F)(F)F)C(C(=O)OCCOCc2ccccc2)=C(C)N1,-0.46,-0.98,-2.95
COc1cccc(C2C(C(=O)Nc3ccccc3)=C(C)N=c3sc(=Cc4ccc(O)cc4)c(=O)n32)c1 (stereo not drawn),19.2,27.8,16.8
CC(C)N1CCN(C(=O)c2ccc(CN(C)CCCN3CCN(c4cccc(Cl)c4Cl)CC3)s2)CC1,0.58,0.7,0.8
COc1cc(Br)ccc1N1CCN(CCCCNC(=O)c2ccc(NC(=O)c3ccc(Cl)cc3)cc2)CC1,2.1,2.33,1.5
COc1ccc2nccc(N3CCC(NCCNCc4ccc5c(n4)NC(=O)CS5)C3)c2n1 (stereo not drawn),3.26,4.23,4.55
N#Cc1ccc(CN2CCC(NC(=O)c3ccc(-c4nnc(-c5cccc6ccccc56)o4)cc3)CC2)cc1,4.73,2.48,-1.38
CCc1c[nH]c2c(N3CCCS3(=O)=O)cc(C(=O)N[C@@H](Cc3ccccc3)[C@H](O)CNC3CCCCC3)cc12,-0.09,2.13,3.39
CN(C)CCN(C)Cc1ccc(-c2cccc(NC(=O)c3cccc(C#N)c3)c2)cc1,15.4,10.9,8.24
Cc1ccc2c(N/N=C/c3ccccc3[N+](=O)[O-])cc(C)nc2c1,2.06,-5.28,1.01
CCOC(=O)C(NC(=O)c1ccc([N+](=O)[O-])o1)C(C)C (stereo not drawn),-1.7,-1.51,-2.33
Cc1cc(F)ccc1-c1nc(NCCCNCCc2ccccc2)nc2c1ccc(=O)n2-c1c(F)cccc1F,0.55,5.5,0.76
Cc1cccc2nc(-c3cccc(-c4cccc(CNCc5ccc(S(C)(=O)=O)cc5)c4)c3)[nH]c12,1.64,0.32,-0.24
CC(C)(C)c1ccc(CNC(=O)c2cc(CNC3CCNCC3)ccc2O)cc1,1.45,1.01,0.22
CCN(CCCN1CCCCC1)c1cc(C)nc(Nc2ccc(Cl)c(C(F)(F)F)c2)n1,0.03,-0.3,-1.78
CCOc1ccc(-c2nonc2NC(=O)c2cccc(Cl)c2)cc1OCC,2.52,3.66,-0.71
CCOc1cc(C(=O)NC2CCN(Cc3ccccc3)CC2)ccc1-c1nc2cc(Cl)c(F)cc2[nH]1,3.61,2.49,3.19
COc1ccc2nccc([C@@H](O)CNCCCN(C)CCOc3cc(F)cc(F)c3)c2c1,6.85,7.45,6.99
c1ccc2oc(-c3cc4ccncc4cc3OC3CCNCC3)cc2c1,-1.3,-3.57,-3.28

Structure (SMILES),inhibition [1] [%],inhibition [2] [%],inhibition [3] [%]
COc1ccc(C2C(C(=O)OC3CCCC3)=C(C)NC3=C2C(=O)CCC3)cc1Br (stereo not drawn),1.02,-0.27,0.31
COc1c(C2CCN(CCCCNC(=O)c3cc(-c4ccc(Cl)cc4)[nH]c3C)CC2)ccc2c1CCCC2,3.66,4.04,4.31
O=c1cc(NCCCCNCc2ccc(Br)c(Br)c2)[nH]c2ccccc12,0.91,0.5,-4.13
CCCCOc1ccc(-n2c(Nc3ccccc3)nc3cc(S(N)(=O)=O)ccc32)cc1,11.4,8.64,7.09
Cc1cc(O)nc(NC#N)n1,2.54,3.15,2.82
CN1CCCN(Cc2ccc(-c3ccc(NC(=O)c4cccc(C#N)c4)cc3)cc2)CC1,2.3,0.34,0.78
O=C(Nc1cccc(CN2CCCN(Cc3cccc(Cl)c3)CC2)c1)c1ccc(-c2ccccc2)cc1,4.82,4.23,0.66
Clc1ccc2c(NCCc3ccccc3)ccnc2c1,4.51,4.33,2.56
N#Cc1ccc(N(CCOC(=O)c2ccccc2)Cc2ccccc2C(F)(F)F)cc1C(F)(F)F,1.67,1.18,-0.51
CC[C@H](C)CNC(=O)c1ccnc(-c2ccc(CNCCCc3ccccc3)cc2)c1,1.95,1.1,-0.91
COc1ccc2nccc(N/N=C/c3ccccc3[N+](=O)[O-])c2c1,2.92,4.3,0.03
CC(=O)c1ccc(N2CCN(CCC3(c4ccc(Cl)c(Cl)c4)COCN(C(=O)c4ccccc4)C3)CC2)cc1 (stereo not drawn),4.7,1.18,-0.21
Cc1cc(N[C@@H](Cc2ccccc2)C(=O)NCCOc2ccccc2)nc(NCCc2ccccn2)n1,6.81,6.41,3.94
COc1ccc(NC(=O)[C@H](Cc2ccccc2)Nc2cc(C)nc(NCC3CCCCC3)n2)cc1,1.62,2.59,0.65
Cc1cccc2nc(-c3ccc(-c4cccc(CN5CCN(c6ccncc6)CC5)c4)s3)[nH]c12,4.03,2.05,0.33
O=C(/C=C/c1ccc(Cl)c(Cl)c1)NCCCCCN1CCC(C(=O)Nc2ccc(Cl)c(Cl)c2)CC1,3,2.54,2.34
O=C(Nc1ccc(-c2nc3ccccc3[nH]2)cc1)c1cnc(Cl)c(Cl)c1,0.44,-0.34,2.62
c1ccc(CNCc2ccc(-c3cccc(-c4nc5ccccc5[nH]4)c3)cc2)cc1,-1.6,-1.2,-1.62
COc1ccc(/C=C/C(=O)NCCCCCN2CCC(c3c[nH]c4ccccc34)CC2)cc1O,12.1,9.97,7.57
Cc1cc(C=C(P(=O)(OC(C)C)OC(C)C)P(=O)(OC(C)C)OC(C)C)c2ccccc2c1O,6.71,7.2,1.63
CCCOc1cccc(C(=O)N[C@@H](Cc2ccccc2)[C@H](O)CNCc2ccccc2OC)c1,3.73,2.98,4.75
O=C(NC1CCN(CCC[C@]2(c3ccc(Cl)c(Cl)c3)CCCN(C(=O)c3ccccc3)C2)CC1)c1ccc(F)cc1,3.29,2.13,2.74
CN(C)CC(=O)Nc1cccc(Nc2nccc(NCC(O)c3ccccc3)n2)c1 (stereo not drawn),1.36,0.33,-0.94
